# According to the supplement of paper PMC8728848:
# Only a selection was taken, and the strongest signals are over-represented in it overall.
# B1: SJCP1084 (Schistosoma japonicum) (protein)
# chain: MRIINLVIISTALLLINLLQTKSQANGEDTKNGTPDDPGLTKSTELKVEVQALLKDKKTNMRVKWNENLLDNTKPEYHNLRDEACELLLQIVRSVVPLSQDDGECKDVTFTKYVVGTKDGAVNVKLTITFKDSVAINQKPMDLKLKLENDFKNLQSESTLKATKPTFTVKVEKRLIPISKPQTTPPTTAKNDASKENVGDIGGEDSTVPTAAPATAASANEEKDEGDKDNKDSQHPNVLTSNVNDRNLIIALVALMILAIGVALTAAVKQR
# Tests used:
# Assay in all cases: glycan array binding signal (z-score within array); higher = stronger binding
# Conditions in all cases: glycan notation: IUPAC condensed, linker removed
# Fuc(a1-2)Gal(b1-3)GlcNAc = biological target: Fuc(a1-2)Gal(b1-3)GlcNAc
# Procedure, shortened: (§1)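 Glycan array data were curated from 3228 arrays in the Consortium for Functional Glycomics database and kept only where the protein sequence was available. Glycan names were converted to IUPAC-condensed notation, and columns mapping to the same glycan were averaged. The binding signal is a within-array Z-score, averaged across arrays of the same protein sequence at different concentrations or buffers and across linkers. Negative Z-scores can be read as non-binding.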
# [1] = biological target: Fuc(a1-2)Gal(b1-3)GlcNAc(b1-3)[Gal(b1-4)GlcNAc(b1-6)]Gal(b1-4)Glc
# Procedure, shortened: as §1
# [2] = biological target: Fuc(a1-2)Gal(b1-3)[Fuc(a1-4)]GlcNAc
# Procedure, shortened: as §1
# [3] = biological target: Fuc(a1-2)Gal(b1-3)[Fuc(a1-4)]GlcNAc(b1-2)Man(a1-3)[Fuc(a1-2)Gal(b1-3)[Fuc(a1-4)]GlcNAc(b1-2)Man(a1-6)]Man(b1-4)GlcNAc(b1-4)[Fuc(a1-6)]GlcNAc(b1-4)[Fuc(a1-6)]GlcNAc
# Procedure, shortened: as §1
# [4] = biological target: Fuc(a1-2)Gal(b1-3)[Fuc(a1-4)]GlcNAc(b1-3)[Fuc(a1-3)[Gal(b1-4)]GlcNAc(b1-6)]Gal(b1-4)Glc
# Procedure, shortened: as §1
# [5] = biological target: Fuc(a1-2)Gal(b1-4)GlcNAc(b1-2)Man
# Procedure, shortened: as §1
# [6] = biological target: Fuc(a1-2)Gal(b1-4)GlcNAc(b1-3)Gal(b1-4)GlcNAc(b1-2)Man(a1-3)[Fuc(a1-2)Gal(b1-4)GlcNAc(b1-3)Gal(b1-4)GlcNAc(b1-2)Man(a1-6)]Man(b1-4)GlcNAc(b1-4)GlcNAc
# Procedure, shortened: as §1
# [7] = biological target: Fuc(a1-2)[Gal(a1-3)]Gal(b1-4)GlcNAc(b1-3)GalNAc
# Procedure, shortened: as §1
# [8] = biological target: Fuc(a1-2)[GalNAc(a1-3)]Gal
# Procedure, shortened: as §1
# [9] = biological target: Fuc(a1-2)[GalNAc(a1-3)]Gal(b1-3)GalNAc(a1-3)[Fuc(a1-2)]Gal(b1-4)GlcNAc
# Procedure, shortened: as §1
# [10] = biological target: Fuc(a1-2)[GalNAc(a1-3)]Gal(b1-3)GlcNAc
# Procedure, shortened: as §1
# [11] = biological target: Fuc(a1-2)[GalNAc(a1-3)]Gal(b1-3)GlcNAc(b1-3)GalNAc
# Procedure, shortened: as §1
# [12] = biological target: Fuc(a1-2)[GalNAc(a1-3)]Gal(b1-4)[Fuc(a1-3)]GlcNAc(b1-3)GalNAc
# Procedure, shortened: as §1
# [13] = biological target: Fuc(a1-3)[Gal3S(b1-4)]GlcNAc
# Procedure, shortened: as §1
# [14] = biological target: Gal(a1-4)Gal(b1-3)GlcNAc(b1-2)Man(a1-3)[Gal(a1-4)Gal(b1-3)GlcNAc(b1-2)Man(a1-6)]Man(b1-4)GlcNAc(b1-4)GlcNAc
# Procedure, shortened: as §1
# [15] = biological target: Gal(b1-3)GlcNAc(b1-3)Gal(b1-4)GlcNAc(b1-2)Man(a1-3)[Gal(b1-3)GlcNAc(b1-3)Gal(b1-4)GlcNAc(b1-2)Man(a1-6)]Man(b1-4)GlcNAc(b1-4)GlcNAc
# Procedure, shortened: as §1
# [16] = biological target: Gal(b1-3)[Fuc(a1-4)]GlcNAc(b1-6)GalNAc
# Procedure, shortened: as §1
# [17] = biological target: Gal(b1-4)GalNAc(a1-3)[Fuc(a1-2)]Gal(b1-4)GlcNAc
# Procedure, shortened: as §1
# [18] = biological target: Gal(b1-4)GlcNAc(b1-2)[Gal(b1-4)GlcNAc(b1-6)]Man(a1-6)[Gal(b1-4)GlcNAc(b1-2)Man(a1-3)]Man(b1-4)GlcNAc(b1-4)[Fuc(a1-6)]GlcNAc
# Procedure, shortened: as §1
# [19] = biological target: Gal(b1-4)GlcNAc(b1-3)Gal(b1-4)GlcNAc(b1-2)Man(a1-3)[Gal(b1-4)GlcNAc(b1-3)Gal(b1-4)GlcNAc(b1-2)Man(a1-6)]Man(b1-4)GlcNAc(b1-4)[Fuc(a1-6)]GlcNAc
# Procedure, shortened: as §1
# [20] = biological target: Gal(b1-4)GlcNAc(b1-3)Gal(b1-4)GlcNAc(b1-3)Gal(b1-4)GlcNAc(b1-2)Man(a1-3)[Gal(b1-4)GlcNAc(b1-3)Gal(b1-4)GlcNAc(b1-3)Gal(b1-4)GlcNAc(b1-2)Man(a1-6)]Man(b1-4)GlcNAc(b1-4)[Fuc(a1-6)]GlcNAc
# Procedure, shortened: as §1
# [21] = biological target: Gal(b1-4)GlcNAc(b1-3)Gal(b1-4)GlcNAc(b1-3)Gal(b1-4)GlcNAc(b1-3)Gal(b1-4)GlcNAc(b1-2)Man(a1-3)[Gal(b1-4)GlcNAc(b1-3)Gal(b1-4)GlcNAc(b1-3)Gal(b1-4)GlcNAc(b1-3)Gal(b1-4)GlcNAc(b1-2)Man(a1-6)]Man(b1-4)GlcNAc(b1-4)[Fuc(a1-6)]GlcNAc
# Procedure, shortened: as §1
# [22] = biological target: Gal(b1-4)GlcNAc(b1-3)Gal(b1-4)GlcNAc(b1-3)Gal(b1-4)GlcNAc(b1-3)Gal(b1-4)GlcNAc(b1-3)Gal(b1-4)GlcNAc(b1-2)Man(a1-3)[Gal(b1-4)GlcNAc(b1-3)Gal(b1-4)GlcNAc(b1-3)Gal(b1-4)GlcNAc(b1-3)Gal(b1-4)GlcNAc(b1-3)Gal(b1-4)GlcNAc(b1-2)Man(a1-6)]Man(b1-4)GlcNAc(b1-4)GlcNAc
# Procedure, shortened: as §1
binder,measurement,setting,value
B1,glycan array binding signal (z-score),Fuc(a1-2)Gal(b1-3)GlcNAc,0.181
same,glycan array binding signal (z-score),[1],-0.827
same,glycan array binding signal (z-score),[2],0.425
same,glycan array binding signal (z-score),[3],-0.159
same,glycan array binding signal (z-score),[4],-0.831
same,glycan array binding signal (z-score),[5],1.24
same,glycan array binding signal (z-score),[6],4.99
same,glycan array binding signal (z-score),[7],-0.455
same,glycan array binding signal (z-score),[8],0.405
same,glycan array binding signal (z-score),[9],-0.717
same,glycan array binding signal (z-score),[10],0.643
same,glycan array binding signal (z-score),[11],2.68
same,glycan array binding signal (z-score),[12],-0.545
same,glycan array binding signal (z-score),[13],-1.01
same,glycan array binding signal (z-score),[14],3.06
same,glycan array binding signal (z-score),[15],0.617
same,glycan array binding signal (z-score),[16],-0.381
same,glycan array binding signal (z-score),[17],-0.495
same,glycan array binding signal (z-score),[18],2.77
same,glycan array binding signal (z-score),[19],4.14
same,glycan array binding signal (z-score),[20],3.35
same,glycan array binding signal (z-score),[21],3.73
same,glycan array binding signal (z-score),[22],4.37
